Molecules are shown by their SMILES. “And” between values parts separate entries of the source, which are not always exact repeats. Equal values may be shown once. Records with an inconclusive call do not appear. The source made the active and inactive calls. The calls were made as follows: active = hit-call score of the fitted dose curve at least 0.9, where 1 is the maximum; inconclusive = response in the unintended direction; inactive = score below 0.9.

Sequence of Cellular tumor antigen p53 (Homo sapiens) (P04637 whole entry, looked up, the tested form may be a part): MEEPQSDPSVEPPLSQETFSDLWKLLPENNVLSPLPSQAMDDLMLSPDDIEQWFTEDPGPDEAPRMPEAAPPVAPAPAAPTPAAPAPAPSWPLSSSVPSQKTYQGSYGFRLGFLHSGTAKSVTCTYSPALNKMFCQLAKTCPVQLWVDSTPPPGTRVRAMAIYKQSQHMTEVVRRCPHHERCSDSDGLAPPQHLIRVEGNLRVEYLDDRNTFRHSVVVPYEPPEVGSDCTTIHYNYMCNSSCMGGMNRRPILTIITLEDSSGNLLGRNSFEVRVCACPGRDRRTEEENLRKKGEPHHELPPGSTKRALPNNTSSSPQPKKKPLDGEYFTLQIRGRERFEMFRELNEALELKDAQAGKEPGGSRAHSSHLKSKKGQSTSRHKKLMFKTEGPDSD

For the experiment, the target named is Cellular tumor antigen p53 (Homo sapiens) (UniProt P04637). The experiment is described as follows: TOX21_p53_BLA_p2_ratio: Tox21 HCT-116 p53 Agonism Beta-lactamase Assay, Ratio, Phase 2 (AID 2283592). From the text:
TOX21_p53_BLA_p2 is a cell-based, single-readout assay that uses HCT116, a human intestinal cell line, […] in a 1536-well plate.TOX21_p53_BLA_p2_ratio is an assay readout measuring reporter gene via receptor activity and designed using inducible reporter (beta lactamase induction) detected with GAL4 b-lactamase reporter gene. The signal is derived from the ratio of cleaved (ch2) to uncleaved (ch1) reporter gene substrate used as the measure of target activity.Data from the assay component TOX21_p53_BLA_p2_ratio was analyzed into 1 assay endpoint. This assay endpoint, TOX21_p53_BLA_p2_ratio, was analyzed in the positive analysis fitting direction relative to DMSO as the negative control and baseline of activity. Using a type of inducible reporter, gain-of-signal activity can be used to understand changes in the reporter gene as they relate to the gene TP53. Furthermore, this assay endpoint can be referred to as a primary readout, because this assay has produced multiple assay endpoints and this ratio serves a reporter gene function to understand target activity. To generalize the intended target to other relatable targets, this assay endpoint is annotated to the DNA binding intended target family, where the subfamily is tumor suppressor.
Thawing Method: Place 14 mL of pre-warmed thaw medium into a 15 mL of conical tub. Remove the vial of cells to be thawed from liquid nitrogen and thaw rapidly by placing at 37C in a water bath with gentle agitation for 1-2 minutes. Decontaminate the vial by wiping with 70% ethanol before opening in a biological safety cabinet. Transfer the vial contents drop-wise into 14 mL of thaw medium in a sterile 15-mL conical tub. Centrifuge cells at 900 rpm for 4 minutes and resuspend in thaw medium. Transfer contents to the T75 tissue culture flask containing Thaw Medium and place flask in a humidified 37C/5% CO2 incubator. Switch to growth medium at first passage.Propagation Method: Aspirate medium, rinse once in DPBS, add 0.25% Trypsin/EDTA and swirl to coat the cell evenly. Add an equal volume of Growth Medium to inactivate Trypsin after 2-3 minutes incubation at 37C. Centrifuge cells at 900 rpm for 4 minutes and resuspend in growth medium. Cell should be passage or fed at least twice a week.Assay Protocol: Harvest cells from culture in growth medium and resuspend in assay medium. 2.2 Dispense 4000 cells/5 uL/well into 1536-well black/clear bottom plates using a Multidrop dispenser. After the cells were incubated at 37C for 5 hours, 23 nL of compounds dissolved in DMSO were transferred to the assay plate by a PinTool resulting in a 217-fold dilution. Incubate the plates for 16 hours at 37C, 5% CO2. Add 1 uL of 6X LiveBLAzer FRET B/G (CCF4-AM) Substrate Mixture to each well using a BioRAPTR dispenser and incubate the plates at room temperature for 2 hours. Measure fluorescence intensity at 460 and 530 nm emission and 405 nm excitation by an Envision detector. Data is expressed as the ratio of 460nm/530nm emissions. Add 4 uL of Cell-titer Glo to each well using BioRAPTR and incubate the plates at room temperature for 2 hours. Measure fluorescence intensity by a VewLux plate reader.
As to `CC(=O)c1ccc(S(=O)(=O)NC(=O)NC2CCCCC2)cc1`, the result was inactive. As for `C=C(C)C(=O)OCC(O)COc1ccc(C(C)(C)c2ccc(OCC(O)COC(=O)C(=C)C)cc2)cc1` (stereo not given), the outcome was inactive. Same read-out and setting: under `C[Si]1(C)O[Si](C)(C)O[Si](C)(C)O[Si](C)(C)O[Si](C)(C)O1` stands “inactive”; under `Nc1ccnc(=O)[nH]1`, “inactive”.

On to `Cc1ccc([N+](=O)[O-])cc1N`, for which the result was inactive. Still for that read-out and setting: to `C=CC(=O)OCCCCCCCCCC` belongs “inactive”; to `CO[Si](CCCS)(OC)OC`, “inactive”. Still for that read-out and setting: to `O=C(O)CC(C(=O)O)S(=O)(=O)O` (stereo not given) belongs “inactive”; to `CCOC(=O)C1=NOC(c2ccccc2)(c2ccccc2)C1`, “inactive”; to `CC(C)C(=O)OCCOc1ccccc1`, “inactive”. In the case of `CCOC(=O)c1ccccc1C`, the result was inactive.

On to `CCc1cccc(C)c1N`, for which the outcome was inactive. Same read-out and setting: to `CC(C)(C)NC(=O)[C@H]1CC[C@H]2[C@@H]3CC[C@H]4NC(=O)C=C[C@]4(C)[C@H]3CC[C@]12C` belongs “inactive”; to `CC(=O)OC1CCCCC1C(C)(C)C` (stereo not given), “inactive”. Still for that read-out and setting: to `CCC(C)(O)CCCC(C)C` (stereo not given) belongs “inactive”; to `COCC(=O)O`, “inactive”. For the molecule `CCCC(CC)c1ccccc1` (stereo not given), the outcome was inactive.

For `COc1ccc(-c2coc3cc(O)cc(O)c3c2=O)cc1`, the half-maximal activity concentration (AC50) is 71.6 µM (active) and 72 µM (active). Same read-out and setting: to `C=CC(=O)OCCCCCCOC(=O)C=C` belongs 69.1 µM (active) and 66.7 µM (active); to `CN(C)c1ccc2nc3ccc(=[N+](C)C)cc-3sc2c1`, 8.31 µM (active) and 23 µM (active) and 11.1 µM (active).

With `COC(C=C(C)CCC=C(C)C)OC`, the outcome was inactive. The same measure, in the same setting: under `CO[Si](C)(C)OC` stands “inactive”. On the same count and under the same terms, under `C[Si](C)(C)N[Si](C)(C)C` stands “inactive”; under `CCCCOCCOCCOC(C)=O`, “inactive”; under `CCCCCCCCCCCC(=O)OCC`, “inactive”. As for `Cc1noc(NS(=O)(=O)c2ccc(N)cc2)c1C`, the outcome was inactive. The same measure, in the same setting: under `CC1(C)[C@@H]2CC[C@@]1(C)C(=O)C2` stands “inactive”; under `CC1=CC(C)C(C=O)CC1` (stereo not given), “inactive”; under `O=C(Cl)c1c(Cl)c(Cl)c(C(=O)Cl)c(Cl)c1Cl`, “inactive”.

On to `CCCCCCOC(=O)CCCCC(=O)OCCCCCC`, for which the result was inactive. Still for that read-out and setting: under `C=C(C)C(=O)OCCOC(=O)C(=C)C` stands “inactive”. The same measure, in the same setting: under `CC1C(C)(C)C2=C(C(=O)CCC2)C1(C)C` (stereo not given) stands “inactive”. Still for that read-out and setting: to `CCCCCCO` belongs “inactive”; to `CCC1COC(=O)O1` (stereo not given), “inactive”. As for `Oc1ccc(-c2ccccc2)c(Cl)c1`, the outcome was inactive. In the case of `CC1(C)CCC[C@]2(C)[C@H]3CC(=O)O[C@]3(C)CC[C@@H]12`, the result was inactive. Still for that read-out and setting: under `CC1CC(=O)CC(C)(C)C1` (stereo not given) stands “inactive”; under `CCCCCCOc1ccc(N)cc1`, “inactive”. Still for that read-out and setting: under `C=C1C[C@H]2[C@@H]3C=C(C)C4=CC(=O)CC[C@]4(C)[C@H]3CC[C@]2(C)[C@@]1(OC(C)=O)C(C)=O` stands “inactive”; under `CC/C=C\CCOC(=O)c1ccccc1O`, “inactive”.

A word on the AC50: it is the concentration giving half of the maximal activity seen.

The values above are taken from PubChem BioAssay (EPA / NIEHS).
